Inconclusive results are not listed. The source made the active and inactive calls. Unless noted, calls come from the whole dose curve; as a rule, active = well fitted curve in the direction sought with a large enough effect; inconclusive = small, poorly fitted or top-dose-only effect, or another doubt; inactive = no such curve, though single readings can be large; an effect the other way counts as inactive or inconclusive.

A short description of assay [1]: AP1 Signaling Pathway (AID 357; active = well fitted curve in either direction with a large enough effect, not every such curve was filed as active; note: % is set by controls: 0 for no effect and ±100 for the full control effect). As to conditions: ME-180 AP-1-bla reporter, EGF-induced, beta-lactamase ratio, 5 h; at 7.69 µM (top of the series) unless noted. The essentials:
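ME-180 cells with beta-lactamase reporter under AP-1 response element, stimulated with EC50 EGF; compounds tested in titration series, 5 h at 37 °C. CCF4 substrate added 2.5 h at room temperature; 460/530 nm emission ratio gave %activity and AC50.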

Assay [2] is described as follows: NFAT Signaling Pathway (AID 444; active = well fitted curve in either direction with a large enough effect, not every such curve was filed as active;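 note: carbachol stimulus at about its EC50 of 1 µM final; % is set by controls: 0 for no effect and ±100 for the full control effect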). As to conditions: Jurkat NFAT-bla M1, carbachol, beta-lactamase ratio, 5 h; at 7.69 µM (top of the series) unless noted. The gist of the method:
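Jurkat cells carrying an NFAT-driven β-lactamase reporter and co-transfected muscarinic M1 receptor were treated with compound plus carbachol (1 uM final, an EC50 level) for 5 h at 37 °C. CCF4 loading followed for 1 h at RT; 460/530 nm ratio gave %activity.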

Assay [3] is described as follows: Stat Signaling Pathway (AID 446; active = well fitted curve in either direction with a large enough effect, not every such curve was filed as active;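 note: ME-180 cervical cancer cells given 40 pM IL-6 alongside compound; SIE-controlled beta-lactamase reporter measured as 460/530 nm FRET emission ratio; % is set by controls: 0 for no effect and ±100 for the full control effect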). The settings on record: ME-180 (cervical carcinoma) SIE beta-lactamase reporter, IL-6 stimulated, 5 h; at 7.69 µM (top of the series) unless noted. The essentials:
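Normalization used AC90 stimulation (300 pM IL-6) and AC90 inhibition (125 nM pan-JAK inhibitor at 40 pM IL-6). The underlying signal is SIE-driven beta-lactamase in ME-180 cells after 5 h IL-6 exposure with compound.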

Assay [4] has as its target Glucocorticoid receptor (Homo sapiens) (UniProt P04150). Kind of assay: GR-GFP Redistribution (AID 450;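 active = compounds whose dose series gives a full or clear partial fitted curve of increased nuclear translocation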; note: potency is the fitted concentration of half-maximal effect). The settings on record: U2OS GR-GFP nuclear translocation, laser cytometry, 2 h.
Assay [5] has the same target. Kind of assay: GR-EFC Redistribution (AID 451; calls by dose curve; note: potency is the fitted concentration of half-maximal effect). The settings on record: CHO-K1 GR-EFC translocation, beta-gal luminescence, 2 h. The gist of the method:
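CHO-K1 cells stably expressing nuclear-localized β-gal enzyme acceptor and GR fused C-terminally to the enzyme donor fragment; ligand-driven nuclear translocation restores β-gal by complementation. Compounds titrated up to 46 uM final, 2 h at 37 °C; luminescence read.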

The target in assay [6] is Mitogen-activated protein kinase 10 (Mus musculus) (UniProt Q61831). Kind of assay: JNK3 AlphaScreen Assay (AID 530; active = well fitted curve in either direction with a large enough effect, not every such curve was filed as active;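 note: kinase came from lysate of stimulated human HepG2 cells; signal reports phosphorylation of biotinylated GST-cJun 1-79 at Ser73 with 10 µM ATP; % is set by controls: 0 for no effect and ±100 for the full control effect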). The gist of the method: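 Phosphorylation of biotinylated GST-cJun(1-79) at Ser73 is measured by AlphaScreen proximity luminescence. Enzyme is JNK3 in HepG2 lysates activated with interleukin-1beta and tumor necrosis factor alpha; ATP is 10 uM final.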
The nature of assay [7]: qHTS Assay for Lipid Storage Modulators (AID 1519; calls by dose curve). As to conditions: Drosophila S3 cells, BODIPY lipid droplet/cell ratio, laser cytometry, cells loaded with oleic acid; for activity change, negative = inhibition: at 57.5 µM (top of the series). The gist of the method: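 Cells seeded at 5,000 per well were treated with compounds over a concentration series and loaded with oleic acid (400 uM, as added). Lipid droplet fluorescence (488 nm excitation, 500-530 nm channel) was read by laser-scanning cytometry and normalized to 20 uM Triacsin C.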
On the technique in general: In qHTS, concentration-response curves come from the screen itself.

Assay [8] addresses Dual specificity protein kinase CLK4 (Homo sapiens) (UniProt Q9HAZ1). Description: qHTS Assay for Inhibitors of CDC-like Kinase 4 (ADP-Glo Assay) (AID 1771). Note: nearly all actives have a fitted effect of over 70% in size. Note: potency is the fitted concentration of half-maximal effect. The essentials:
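Compounds are pin-transferred onto substrate mix (100 uM RS peptide, 1 uM ATP), then 25 nM Clk4 is added. After 1 hr at room temperature, ADP-Glo reagent runs 45 min, detection reagent 30 min, then luminescence is read.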

In assay [9] the target is Ubiquitin carboxyl-terminal hydrolase 1 (Homo sapiens) (UniProt O94782). Kind of assay: Inhibitors of USP1/UAF1: Pilot qHTS (AID 504865). Note: nearly all actives have a fitted effect of over 35% in size. Note: potency is the fitted concentration of half-maximal effect. The gist of the method: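 USP1/UAF1 complex (1nM) preincubated with compound 15 min at room temperature, then Ub-Rho substrate (150nM final) added. Fluorescence read kinetically at 480/540 nm, 6 reads every 60 seconds. Buffer: 50mM HEPES pH 7.8, 0.5mM EDTA, 0.1 mg/ml BSA, 1mM TCEP, 0.01% Tween-20.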
Chain of Ubiquitin carboxyl-terminal hydrolase 1 (Homo sapiens) (O94782 whole entry, looked up): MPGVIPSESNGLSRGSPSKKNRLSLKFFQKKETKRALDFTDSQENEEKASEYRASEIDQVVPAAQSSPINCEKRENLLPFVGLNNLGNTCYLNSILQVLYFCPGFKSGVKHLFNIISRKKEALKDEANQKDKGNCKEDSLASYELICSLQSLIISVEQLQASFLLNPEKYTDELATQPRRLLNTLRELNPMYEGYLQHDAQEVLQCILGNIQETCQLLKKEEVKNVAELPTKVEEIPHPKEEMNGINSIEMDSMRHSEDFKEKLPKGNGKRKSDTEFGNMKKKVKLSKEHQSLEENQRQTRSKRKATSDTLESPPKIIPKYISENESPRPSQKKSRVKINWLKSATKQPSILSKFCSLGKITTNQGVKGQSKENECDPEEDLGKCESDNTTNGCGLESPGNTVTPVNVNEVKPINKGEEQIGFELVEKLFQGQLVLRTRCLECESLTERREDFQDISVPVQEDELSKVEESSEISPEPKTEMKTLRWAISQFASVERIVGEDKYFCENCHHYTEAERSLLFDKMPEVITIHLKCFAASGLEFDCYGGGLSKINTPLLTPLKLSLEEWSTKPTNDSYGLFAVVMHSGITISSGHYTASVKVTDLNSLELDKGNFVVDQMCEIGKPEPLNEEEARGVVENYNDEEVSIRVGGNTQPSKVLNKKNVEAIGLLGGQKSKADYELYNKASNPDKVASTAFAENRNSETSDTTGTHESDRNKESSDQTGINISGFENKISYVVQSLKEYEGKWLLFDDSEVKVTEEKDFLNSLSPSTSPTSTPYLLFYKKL

Assay [10] is described as follows: Primary qHTS for small molecule stabilizers of the endoplasmic reticulum resident proteome: Secreted ER Calcium Modulated Protein (SERCaMP) assay (AID 1508630). Note: % is set by controls: 0 for no effect and ±100 for the full control effect. The essentials:
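The SH-SY5Y reporter protocol was run at 3 concentrations up to 38.3 uM (primary) or 11 concentrations (follow-up): 16 h compound, 100 nM thapsigargin for 4 h, then extracellular luciferase luminescence.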

Assay [11] concerns the target Lysosomal acid glucosylceramidase (Homo sapiens) (UniProt P04062). Description: Glucocerebrosidase-p2 (AID 348; in the data active = potency below about 10 µM; note: potency is the fitted concentration of half-maximal effect). The settings on record: purified GBA, blue fluorogenic substrate, 40 min. The essentials:
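Normal human glucocerebrosidase (0.2 nM) with blue fluorogenic substrate (80 uM final) in citrate/phosphate pH 5.9 with 10mM sodium taurocholate, 0.01% tween-20; 40 min RT, NaOH/glycine stop; fluorescence Ex 365/Em 440; AC50 from a titration from 0.6 nM upwards.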

Assay [12] concerns the target Cytochrome P450 1A2 (Homo sapiens) (UniProt P05177). Kind of assay: p450-cyp1a2 (AID 410; calls by dose curve; note: potency is the fitted concentration of half-maximal effect). The essentials:
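O-Demethylation of luciferin 6' methyl ether by human CYP1A2 is monitored as luciferase luminescence. Substrate sits at Km (100uM); enzyme is 20nM. Values are scaled to 57 uM furafylline as maximal inhibition.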

Assay [13] has as its target 3',5'-cyclic-AMP phosphodiesterase 4B (Homo sapiens) (UniProt Q07343). Description: qHTS Assay for Inhibitors of PDE-IV (AID 607; active = well fitted activation curve with a large enough effect in the main read-out, with a control signal flat, not every such curve was filed as active; note: % of control where 0% means no effect). The essentials: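 HEK293 ACTOne cells with CNG channel (1000/well), endogenous PDE4; membrane potential dye, compounds up to 22.9 uM final. Fluorescence Ex 535/Em 590; RO 20-1724 (100 uM final) as reference.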
Assay [14] addresses Cytochrome P450 3A4 (Homo sapiens) (UniProt P08684). Kind of assay: qHTS Assay for Inhibitors and Substrates of Cytochrome P450 3A4 (AID 884). Note: potency is the fitted concentration of half-maximal effect; nearly all actives have a fitted effect of over 50% in size. The gist of the method: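 Luminescent readout of luciferin produced by CYP3A4 (20 nM) dealkylation of Luciferin-PPXE, 25 uM (its KM). NADPH-driven reaction ran 60 min at RT after 10 min compound preincubation; data scaled to 57 uM ketoconazole as 100% inhibition.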

Assay [15] shares this target. Description: qHTS Assay for Activators of Cytochrome P450 3A4 (AID 885). Note: nearly all actives have a fitted effect of over 65% in size. The gist of the method: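 Human CYP3A4 dealkylates Luciferin-PPXE to luciferin, which luciferase detection converts to light. Substrate was at its KM (25uM), buffer 200mM KPO4, reaction 60 min at RT.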
The target of assay [16] is Cytochrome P450 2C19 (Homo sapiens) (UniProt P33261). Description: qHTS Assay for Inhibitors and Substrates of Cytochrome P450 2C19 (AID 899). Note: potency is the fitted concentration of half-maximal effect; nearly all actives have a fitted effect of over 60% in size. The gist of the method:
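NADPH-dependent conversion of Luciferin-H EGE (10uM, at KM) by 5nM enzyme in 50mM KPO4, 60 min at 37C following 10 min compound preincubation. Stopped with luciferin detection buffer; luminescence read after 20 min.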

For assay [17], the target named is Dual specificity protein kinase CLK4 (Homo sapiens) (UniProt Q9HAZ1). Kind of assay: qHTS Assay for Inhibitors of CDC-like Kinase 4 (ADP-FP Assay) (AID 1795). Note: % is set by controls: 0 for no effect and ±100 for the full control effect; nearly all actives have a fitted effect of over 60% in size. The essentials:
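Recombinant human Clk4 (6.25 nM) phosphorylated RS repeat peptide (100 uM) with 1 uM ATP in Tris pH 7.5/MgCl2/EGTA/DTT/Triton buffer for one hour. ADP was quantified by Transcreener competitive fluorescence polarization against an ADP calibration curve.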

Where [18] appears, read: measured here: cell count channel max response.
Where [19] appears, read: measured here: lipid channel max response.

Chain of 3',5'-cyclic-AMP phosphodiesterase 4B (Homo sapiens) (Q07343 whole entry, looked up): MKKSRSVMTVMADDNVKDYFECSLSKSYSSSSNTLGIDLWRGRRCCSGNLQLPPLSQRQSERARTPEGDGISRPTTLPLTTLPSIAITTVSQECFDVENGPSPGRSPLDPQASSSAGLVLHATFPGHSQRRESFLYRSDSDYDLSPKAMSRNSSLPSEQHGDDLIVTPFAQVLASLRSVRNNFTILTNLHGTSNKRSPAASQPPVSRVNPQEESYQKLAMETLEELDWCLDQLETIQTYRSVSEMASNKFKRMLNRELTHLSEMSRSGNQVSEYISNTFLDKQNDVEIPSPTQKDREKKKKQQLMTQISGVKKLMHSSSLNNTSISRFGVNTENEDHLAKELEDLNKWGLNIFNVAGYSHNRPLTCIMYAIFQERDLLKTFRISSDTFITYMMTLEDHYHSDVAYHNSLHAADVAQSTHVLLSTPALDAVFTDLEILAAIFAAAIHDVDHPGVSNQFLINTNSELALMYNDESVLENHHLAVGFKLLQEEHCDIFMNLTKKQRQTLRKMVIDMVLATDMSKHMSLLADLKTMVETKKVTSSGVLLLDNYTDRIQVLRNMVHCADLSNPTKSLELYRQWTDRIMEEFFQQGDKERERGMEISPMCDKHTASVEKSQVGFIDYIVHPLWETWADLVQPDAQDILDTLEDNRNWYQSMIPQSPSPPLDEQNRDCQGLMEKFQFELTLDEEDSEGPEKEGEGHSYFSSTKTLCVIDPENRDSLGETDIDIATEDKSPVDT
Chain of Dual specificity protein kinase CLK4 (Homo sapiens) (Q9HAZ1 whole entry, looked up): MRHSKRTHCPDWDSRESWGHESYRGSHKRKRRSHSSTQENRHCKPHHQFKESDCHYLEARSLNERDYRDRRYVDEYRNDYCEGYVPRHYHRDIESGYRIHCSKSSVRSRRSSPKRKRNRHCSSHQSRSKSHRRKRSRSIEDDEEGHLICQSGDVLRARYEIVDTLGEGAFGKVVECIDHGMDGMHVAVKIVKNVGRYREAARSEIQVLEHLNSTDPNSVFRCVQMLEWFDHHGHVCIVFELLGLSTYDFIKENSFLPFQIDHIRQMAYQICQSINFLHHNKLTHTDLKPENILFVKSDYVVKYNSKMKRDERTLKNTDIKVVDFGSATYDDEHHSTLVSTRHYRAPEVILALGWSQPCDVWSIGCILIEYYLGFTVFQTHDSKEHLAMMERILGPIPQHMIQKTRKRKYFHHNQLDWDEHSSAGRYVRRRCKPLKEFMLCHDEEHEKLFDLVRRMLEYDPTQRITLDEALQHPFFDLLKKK
Chain of Cytochrome P450 3A4 (Homo sapiens) (P08684 whole entry, looked up): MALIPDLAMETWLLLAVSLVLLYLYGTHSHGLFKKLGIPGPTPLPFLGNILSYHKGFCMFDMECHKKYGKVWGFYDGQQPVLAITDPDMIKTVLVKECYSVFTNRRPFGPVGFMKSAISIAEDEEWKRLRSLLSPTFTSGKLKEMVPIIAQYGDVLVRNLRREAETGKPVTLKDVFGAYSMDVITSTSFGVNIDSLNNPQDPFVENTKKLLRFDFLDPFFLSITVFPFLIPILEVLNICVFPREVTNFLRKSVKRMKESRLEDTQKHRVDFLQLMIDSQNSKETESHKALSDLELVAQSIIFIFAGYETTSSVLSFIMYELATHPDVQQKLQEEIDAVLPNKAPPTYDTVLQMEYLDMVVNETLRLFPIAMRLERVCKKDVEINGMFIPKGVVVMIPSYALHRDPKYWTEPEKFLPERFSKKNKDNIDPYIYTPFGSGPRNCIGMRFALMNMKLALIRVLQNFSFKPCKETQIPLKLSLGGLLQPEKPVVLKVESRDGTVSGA
Chain of Lysosomal acid glucosylceramidase (Homo sapiens) (P04062 whole entry, looked up): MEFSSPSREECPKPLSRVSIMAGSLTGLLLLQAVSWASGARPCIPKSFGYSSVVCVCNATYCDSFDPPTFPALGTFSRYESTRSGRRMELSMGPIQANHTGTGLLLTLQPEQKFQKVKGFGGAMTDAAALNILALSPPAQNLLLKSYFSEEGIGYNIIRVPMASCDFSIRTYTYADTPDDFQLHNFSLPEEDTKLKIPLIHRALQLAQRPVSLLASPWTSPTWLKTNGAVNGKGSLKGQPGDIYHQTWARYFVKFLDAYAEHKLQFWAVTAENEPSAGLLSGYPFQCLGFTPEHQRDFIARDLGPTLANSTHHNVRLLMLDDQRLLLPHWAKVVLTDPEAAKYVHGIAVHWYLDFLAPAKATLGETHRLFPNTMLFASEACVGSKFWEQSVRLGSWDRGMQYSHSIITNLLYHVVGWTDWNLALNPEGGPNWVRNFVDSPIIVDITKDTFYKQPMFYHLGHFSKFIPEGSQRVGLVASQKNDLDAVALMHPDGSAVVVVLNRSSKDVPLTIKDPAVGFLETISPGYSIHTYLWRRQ
Chain of Glucocorticoid receptor (Homo sapiens) (P04150 whole entry, looked up): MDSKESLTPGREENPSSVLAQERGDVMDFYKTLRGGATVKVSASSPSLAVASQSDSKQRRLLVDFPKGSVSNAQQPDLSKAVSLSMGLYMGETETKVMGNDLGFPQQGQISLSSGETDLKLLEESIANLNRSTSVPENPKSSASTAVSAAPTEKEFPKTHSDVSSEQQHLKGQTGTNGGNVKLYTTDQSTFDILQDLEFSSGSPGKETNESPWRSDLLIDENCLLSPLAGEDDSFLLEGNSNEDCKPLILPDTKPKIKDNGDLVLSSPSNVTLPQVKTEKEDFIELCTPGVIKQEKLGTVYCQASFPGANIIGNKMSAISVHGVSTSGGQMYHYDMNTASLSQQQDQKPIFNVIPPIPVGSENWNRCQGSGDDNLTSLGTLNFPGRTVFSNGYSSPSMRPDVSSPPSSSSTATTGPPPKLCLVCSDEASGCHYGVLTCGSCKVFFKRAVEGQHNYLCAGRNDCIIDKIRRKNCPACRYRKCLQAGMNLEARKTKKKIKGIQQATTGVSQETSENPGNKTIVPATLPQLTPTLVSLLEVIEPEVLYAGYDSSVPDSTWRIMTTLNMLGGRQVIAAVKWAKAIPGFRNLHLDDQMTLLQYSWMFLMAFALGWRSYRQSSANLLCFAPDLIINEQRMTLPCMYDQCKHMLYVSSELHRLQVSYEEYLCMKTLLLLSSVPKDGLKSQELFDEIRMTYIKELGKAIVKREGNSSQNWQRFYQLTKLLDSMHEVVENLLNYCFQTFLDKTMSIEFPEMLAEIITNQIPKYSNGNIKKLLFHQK
Chain of Cytochrome P450 1A2 (Homo sapiens) (P05177 whole entry, looked up): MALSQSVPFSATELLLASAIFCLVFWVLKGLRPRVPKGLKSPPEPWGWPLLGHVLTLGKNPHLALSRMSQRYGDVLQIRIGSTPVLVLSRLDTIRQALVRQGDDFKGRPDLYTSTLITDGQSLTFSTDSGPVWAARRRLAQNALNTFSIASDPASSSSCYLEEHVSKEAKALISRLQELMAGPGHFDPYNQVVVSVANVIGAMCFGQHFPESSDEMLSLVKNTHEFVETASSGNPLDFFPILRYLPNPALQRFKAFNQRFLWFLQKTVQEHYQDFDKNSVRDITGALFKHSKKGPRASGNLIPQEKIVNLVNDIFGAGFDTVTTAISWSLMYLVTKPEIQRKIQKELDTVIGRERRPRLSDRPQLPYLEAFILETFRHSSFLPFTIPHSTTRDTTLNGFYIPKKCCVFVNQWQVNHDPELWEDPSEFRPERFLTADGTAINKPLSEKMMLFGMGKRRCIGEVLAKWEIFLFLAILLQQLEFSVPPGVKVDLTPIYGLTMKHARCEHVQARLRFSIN
Chain of Cytochrome P450 2C19 (Homo sapiens) (P33261 whole entry, looked up): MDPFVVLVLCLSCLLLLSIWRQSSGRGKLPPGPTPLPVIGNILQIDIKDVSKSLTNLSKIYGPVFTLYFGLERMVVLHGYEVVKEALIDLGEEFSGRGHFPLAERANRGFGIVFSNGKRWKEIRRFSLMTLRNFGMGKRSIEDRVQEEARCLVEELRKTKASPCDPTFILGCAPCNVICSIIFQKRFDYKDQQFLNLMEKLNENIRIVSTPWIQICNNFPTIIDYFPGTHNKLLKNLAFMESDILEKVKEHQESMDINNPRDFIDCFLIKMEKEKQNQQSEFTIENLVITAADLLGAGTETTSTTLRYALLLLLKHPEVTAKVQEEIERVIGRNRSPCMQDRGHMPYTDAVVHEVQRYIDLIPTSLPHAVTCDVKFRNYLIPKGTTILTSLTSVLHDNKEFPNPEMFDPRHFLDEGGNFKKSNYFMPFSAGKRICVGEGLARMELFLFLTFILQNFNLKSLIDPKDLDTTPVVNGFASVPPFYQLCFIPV

Take `Clc1ccccc1-c1nccc(NCc2cccs2)n1`: the activity change, negative = inhibition in assay [1] was 15.2% (inactive); in assay [2], 0.38% (inactive); in assay [7], 7.3% (inactive). Further, in assay [3], the activity, negative = inhibition is 1.89% (inactive). The results for the Potency in assay [4], in assay [5] and in assay [9] were > 46 µM (inactive), > 46 µM (inactive) and 28.2 µM (active), respectively. In assay [6], the call was inactive. For the same compound, the max response came to 8.1% in [7] (setting [18]) and 18.5% in [7] (setting [19]). In addition, the Potency entry in assay [8] and in assay [10] was “inactive” each time.
Regarding `COc1cccc(-c2cncnc2N(C)Cc2ccco2)c1`, the Potency is > 11.4 µM (inactive) in assay [11]; 10 µM (active) in assay [12]; > 46 µM (inactive) in [4]; > 46 µM (inactive) in assay [5]; 2.51 µM (active) in assay [14]; 7.94 µM (active) in assay [16]. Further, the activity change, negative = inhibition in assay [1] was -8.71% (inactive); in assay [2], -25.9% (inactive); in [7], 6.72% (inactive). Moreover, the activity, negative = inhibition in assay [3] was 7.72% (inactive). Further, the result in [6] was inactive. Besides, the Potency entry in assay [13], in [15], in assay [17], in assay [9] and in assay [10] was “inactive” in each case. The max response in assay [7] (setting [18]) was 38%; in assay [7] (setting [19]), 41.1%.
For `COCCn1c(=O)cnc2cnc(N3CCN(C)CC3)nc21`, the Potency was > 11.4 µM (inactive) in assay [11], > 9.22 µM (inactive) in [4] and > 46 µM (inactive) in assay [5]. The activity change, negative = inhibition in [1] was -13.3% (inactive); in [2] it was -29.3% (inactive); in [7] it was 0.388% (inactive). In assay [3], the activity, negative = inhibition is -12.7% (inactive). Besides, the compound was called inactive in assay [6]. For the same compound, the Potency result in assay [13], in [8], in assay [9] and in assay [10] was “inactive” throughout. In addition, the max response in assay [7] (setting [18]) amounted to 4.53%; in assay [7] (setting [19]) it was 3.72%.
In the case of `COc1ccc(-n2c(=O)cnc3cnc(OC)nc32)cc1`, the Potency in assay [11] is > 11.4 µM (inactive); in [5] it was > 46 µM (inactive); in assay [8], 14.1 µM (active). Also, the values for the activity change, negative = inhibition in [1] and in assay [7] were -6% (inactive) and 4.86% (inactive), respectively. The activity, negative = inhibition in assay [3] is -11.2% (inactive). Further, the call in assay [6] was inactive. The max response was 24.2% in assay [7] (setting [18]) and 29.5% in [7] (setting [19]). Moreover, the Potency result in [9] and in [10] was “inactive” throughout.
For `CN(C)C(=O)c1ccc(-c2cncnc2NCCc2cnc[nH]2)cc1`, the Potency was > 11.4 µM (inactive) in [11], 12.6 µM (active) in assay [12], > 46 µM (inactive) in assay [4] and 6.31 µM (active) in assay [14]. Further, the activity change, negative = inhibition in assay [1] is -9.74% (inactive); in [2], 18.2% (inactive); in [7], 3.4% (inactive). In addition, the activity, negative = inhibition in assay [3] was -26.8% (inactive). The call in assay [6] was inactive. The Potency result in assay [13], in assay [17], in assay [9] and in assay [10] was “inactive” each time. Besides, the figures for the max response in assay [7] (setting [18]) and in assay [7] (setting [19]) were 29.1% and 30.3%, respectively.
For the compound `COc1cccc(-c2cc(N(C)Cc3ccco3)ncn2)c1`, the Potency was > 11.4 µM (inactive) in assay [11], > 46 µM (inactive) in assay [4], > 46 µM (inactive) in assay [5] and 14.1 µM (active) in assay [8]. For the same compound, the activity change, negative = inhibition in assay [1] is 22.2% (inactive); in assay [2] it was -17.2% (inactive); in assay [7] it was 8.28% (inactive). The activity, negative = inhibition in assay [3] is -2% (inactive). Besides, the outcome in [6] was inactive. Further, the Potency result in assay [13], in assay [15], in [9] and in [10] was “inactive” in each case. The values for the max response in assay [7] (setting [18]) and in assay [7] (setting [19]) were 20.9% and 28.5%, respectively.

For the origin of these results see PubChem BioAssay (NCATS).
